Source: PubChem BioAssay (EPA / NIEHS)
The source made the active and inactive calls. The calls were made as follows: active = hit-call score of the fitted dose curve at least 0.9, where 1 is the maximum; inactive = score below 0.9.

What was measured:
Details in all cases: mRNA level, 48 h; actives raise or lower the signal
[1] = read-out: Pro-epidermal growth factor (Homo sapiens) (UniProt P01133); assay: LTEA_HepaRG_EGF: Life Technologies and Expression Analysis (LTEA) Assay for Epidermal growth factor (EGF) using HepaRG (AID 2283489)
How it was run: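 HepaRG cells (~100,000/well, 48 h pre-culture) exposed in duplicate for 48 h in serum-free induction medium to 8 half-log concentrations up to 100 uM in 0.5% DMSO. EGF mRNA by qRT-PCR, normalized to ACTB/GAPDH/POLR2A; bidirectional fit versus DMSO.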

[2] = read-out: Ezrin (EZR), EZR (gene 7430); assay: LTEA_HepaRG_EZR: Life Technologies and Expression Analysis (LTEA) Assay for Ezrin (EZR) using HepaRG (AID 2283491)
How it was run: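 EZR transcript levels came from Fluidigm qRT-PCR and were normalized to three housekeeping genes after 48 h chemical exposure of HepaRG cells. Dosing used an 8-point half-log series with a 100 uM top concentration in 0.5% DMSO, tested in duplicate; both directions were fitted versus vehicle.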

[3] = read-out: Cytochrome P450 3A7 (Homo sapiens) (UniProt P24462); assay: LTEA_HepaRG_CYP3A7: Life Technologies and Expression Analysis (LTEA) Assay for CYP3A7 using HepaRG (AID 2283492)
How it was run: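 Differentiated HepaRG cells in serum-free induction medium exposed 48 h in duplicate to 8-point half-log series from 100 uM top in 0.5% DMSO. CYP3A7 mRNA by qRT-PCR, normalized to ACTB/GAPDH/POLR2A, bidirectional fit versus DMSO.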

CYP3A5 (gene 1577) = assay: LTEA_HepaRG_CYP3A5: Life Technologies and Expression Analysis (LTEA) Assay for CYP3A5 using HepaRG (AID 2283493)
How it was run: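 Human HepaRG hepatic cells receive 48 h chemical treatment at eight concentrations (half-log steps from 100 uM) in 0.5% DMSO. Expression of CYP3A5 is quantified by Fluidigm qRT-PCR and normalized to three reference genes.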

[4] = read-out: Fatty Acid-Binding Protein 1 (FABP1), FABP1 (gene 2168); assay: LTEA_HepaRG_FABP1: Life Technologies and Expression Analysis (LTEA) Assay for Fatty Acid-Binding Protein 1 (FABP1) using HepaRG (AID 2283494)
How it was run: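 qRT-PCR readout of FABP1 transcript (normalized to three housekeeping genes) after 48 h chemical exposure of HepaRG cells; eight concentrations, half-log steps, max 100 uM, 0.5% DMSO vehicle; gain or loss fitted relative to DMSO baseline.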

[5] = read-out: Cytochrome P450 4A22 (Homo sapiens) (UniProt Q5TCH4); assay: LTEA_HepaRG_CYP4A22: Life Technologies and Expression Analysis (LTEA) Assay for Cytochrome P450 4A22 (CYP4A22) using HepaRG (AID 2283495)
How it was run: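 Differentiated HepaRG cells in serum-free induction medium exposed 48 h in duplicate to eight half-log concentrations up to 100 uM in 0.5% DMSO. CYP4A22 mRNA quantified by TaqMan qRT-PCR, normalized to ACTB, GAPDH and POLR2A; bidirectional fit versus DMSO.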

[6] = read-out: Cytochrome P450 7A1 (Homo sapiens) (UniProt P22680); assay: LTEA_HepaRG_CYP7A1: Life Technologies and Expression Analysis (LTEA) Assay for Cytochrome P450 7A1 (CYP7A1) using HepaRG (AID 2283496)
How it was run: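 HepaRG, 48 h exposure, 8-pt half-log series from 100 uM, 0.5% DMSO vehicle, duplicates. Readout: TaqMan qRT-PCR mRNA vs three housekeeping genes; bidirectional curve fit against DMSO baseline.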

[7] = read-out: Glutathione S-Transferase (GSTA2), GSTA2 (gene 2939); assay: LTEA_HepaRG_GSTA2: Life Technologies and Expression Analysis (LTEA) Assay for Glutathione S-Transferase (GSTA2) using HepaRG (AID 2283497)
How it was run: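 qRT-PCR readout of GSTA2 transcript, normalized to three housekeeping genes, fitted bidirectionally against 0.5% DMSO baseline. Differentiated HepaRG cells received compound for 48 h at 8 concentrations (top 100 uM, half-log steps).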

[8] = read-out: Glutamate-cysteine ligase catalytic (GCLC), GCLC (gene 2729); assay: LTEA_HepaRG_GCLC: Life Technologies and Expression Analysis (LTEA) Assay for Glutamate-cysteine ligase catalytic (GCLC) using HepaRG (AID 2283498)
How it was run: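 HepaRG, 48 h exposure, 8-pt half-log series from 100 uM, 0.5% DMSO vehicle; TaqMan qRT-PCR for GCLC mRNA, housekeeping-normalized; bidirectional curve fit vs DMSO baseline.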

[9] = read-out: growth arrest and DNA damage 45 (GADD45G), GADD45G (gene 10912); assay: LTEA_HepaRG_GADD45G: Life Technologies and Expression Analysis (LTEA) Assay for growth arrest and DNA damage 45 (GADD45G) using HepaRG (AID 2283499)
How it was run: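 Differentiated human HepaRG cells, 48 h post-plating, exposed 48 h in serum-free induction medium to 8 half-log concentrations (top 100 uM, 0.5% DMSO) in duplicate. GADD45G mRNA measured by Fluidigm TaqMan qRT-PCR, normalized to ACTB, GAPDH, POLR2A; bidirectional fit versus DMSO.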

[10] = read-out: Glutamate-cysteine ligase regulatory (GCLM), GCLM (gene 2730); assay: LTEA_HepaRG_GCLM: Life Technologies and Expression Analysis (LTEA) Assay for Glutamate-cysteine ligase regulatory (GCLM) using HepaRG (AID 2283500)
How it was run: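 Endpoint is GCLM transcript level by qRT-PCR, normalized to three housekeeping genes, after 48 h chemical exposure of human HepaRG cells (0.5% DMSO vehicle, top 100 uM, half-log dilutions). Fitting was bidirectional relative to DMSO.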

[11] = read-out: Glutathione S-transferase M3 (GSTM3), GSTM3 (gene 2947); assay: LTEA_HepaRG_GSTM3: Life Technologies and Expression Analysis (LTEA) Assay for Glutathione S-transferase M3 (GSTM3) using HepaRG (AID 2283501)
How it was run: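 Differentiated human HepaRG cells were exposed in duplicate for 48 h in serum-free induction medium, 8 points from 100 uM top in half-log steps, 0.5% DMSO. GSTM3 mRNA was measured by TaqMan qRT-PCR, normalized to ACTB, GAPDH and POLR2A; bidirectional fit versus DMSO.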

[12] = read-out: Hypoxia-inducible factor 1-alpha (Homo sapiens) (UniProt Q16665); assay: LTEA_HepaRG_HIF1A: Life Technologies and Expression Analysis (LTEA) Assay for Hypoxia-inducible factor 1 (HIF1A) Trancription factor using HepaRG (AID 2283503)
How it was run: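 HIF1A transcript level read by qRT-PCR (ACTB, GAPDH, POLR2A normalization) after 48 h chemical exposure of HepaRG cultures. Eight half-log concentrations, top 100 uM, 0.5% DMSO vehicle, duplicates; bidirectional curve fit against DMSO baseline.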

[13] = read-out: 3-Hydroxy-3-Methylglutaryl-CoA Synthase 2 (HMGCS2), HMGCS2 (gene 3158); assay: LTEA_HepaRG_HMGCS2: Life Technologies and Expression Analysis (LTEA) Assay for 3-Hydroxy-3-Methylglutaryl-CoA Synthase 2 (HMGCS2) using HepaRG (AID 2283504)
How it was run: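 Human HepaRG cells in serum-free induction medium were exposed in duplicate for 48 h to 8-point half-log series from 100 uM top in 0.5% DMSO. HMGCS2 mRNA measured by TaqMan qRT-PCR, normalised to ACTB, GAPDH, POLR2A; bidirectional fit versus DMSO.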

HGF (gene 3082) = assay: LTEA_HepaRG_HGF: Life Technologies and Expression Analysis (LTEA) Assay for Hepatocyte Growth Facto (HGF) using HepaRG (AID 2283505)
How it was run: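 Differentiated HepaRG cells in serum-free induction medium exposed 48 h in duplicate, 8 half-log concentrations from 100 uM in 0.5% DMSO. HGF mRNA by qRT-PCR, normalised to ACTB, GAPDH, POLR2A; bidirectional fitting.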

[14] = read-out: Insulin Like Growth Factor 1 (IGF1), IGF1 (gene 3479); assay: LTEA_HepaRG_IGF1: Life Technologies and Expression Analysis (LTEA) Assay for Insulin Like Growth Factor 1 (IGF1) using HepaRG (AID 2283506)
How it was run: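 Cells are thawed, plated and cultured 48 h, then exposed in duplicate to chemical (highest 100 uM, half-log steps, 0.5% DMSO) for another 48 h. Total RNA is analysed by Fluidigm qRT-PCR for IGF1 expression relative to vehicle.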

[15] = read-out: Insulin-like growth factor-binding protein 1 (IGFBP1), IGFBP1 (gene 3484); assay: LTEA_HepaRG_IGFBP1: Life Technologies and Expression Analysis (LTEA) Assay for Insulin-like growth factor-binding protein 1 (IGFBP1) using HepaRG (AID 2283508)
How it was run: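 HepaRG cells, plated 48 h then switched to serum-free induction medium, exposed in duplicate for 48 h to 8-point half-log series from 100 uM in 0.5% DMSO. mRNA measured by qRT-PCR, normalized to ACTB/GAPDH/POLR2A; bidirectional fit versus DMSO.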

[16] = read-out: Heat shock 70 kDa protein 1 (HSPA1A), gene 3303; assay: LTEA_HepaRG_HSPA1A: Life Technologies and Expression Analysis (LTEA) Assay for Heat shock 70 kDa protein 1 (HSPA1A) using HepaRG (AID 2283502)
How it was run: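 Cells were plated and cultured for 48 h, then switched to serum-free induction medium. Chemicals were added at eight half-log concentrations up to 100 uM for 48 h. RNA was then isolated and HSPA1A measured by qRT-PCR with bidirectional curve fitting against DMSO.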

[17] = read-out: Intercellular Adhesion Molecule 1 (ICAM1), ICAM1 (gene 3383); assay: LTEA_HepaRG_ICAM1: Life Technologies and Expression Analysis (LTEA) Assay for Intercellular Adhesion Molecule 1 (ICAM1) using HepaRG (AID 2283507)
How it was run: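 Differentiated human HepaRG cells in serum-free induction medium exposed 48 h in duplicate to 8 half-log concentrations (top 100 uM, 0.5% DMSO). ICAM1 mRNA quantified by TaqMan qRT-PCR, normalized to ACTB, GAPDH and POLR2A; bidirectional fitting versus DMSO.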

[18] = read-out: Early growth response protein 1 (EGR1) transcription factor, EGR1 (gene 1958); assay: LTEA_HepaRG_EGR1: Life Technologies and Expression Analysis (LTEA) Assay for Early growth response protein 1 (EGR1) transcription factor using HepaRG (AID 2283490)
How it was run: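 HepaRG, 48 h exposure, 8-pt half-log series from 100 uM, 0.5% DMSO vehicle; EGR1 transcript by TaqMan qRT-PCR (Fluidigm array), housekeeping-normalized; bidirectional fit relative to DMSO baseline.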

Measured: outcome

Chain of Cytochrome P450 3A7 (Homo sapiens) (P24462 whole entry, looked up): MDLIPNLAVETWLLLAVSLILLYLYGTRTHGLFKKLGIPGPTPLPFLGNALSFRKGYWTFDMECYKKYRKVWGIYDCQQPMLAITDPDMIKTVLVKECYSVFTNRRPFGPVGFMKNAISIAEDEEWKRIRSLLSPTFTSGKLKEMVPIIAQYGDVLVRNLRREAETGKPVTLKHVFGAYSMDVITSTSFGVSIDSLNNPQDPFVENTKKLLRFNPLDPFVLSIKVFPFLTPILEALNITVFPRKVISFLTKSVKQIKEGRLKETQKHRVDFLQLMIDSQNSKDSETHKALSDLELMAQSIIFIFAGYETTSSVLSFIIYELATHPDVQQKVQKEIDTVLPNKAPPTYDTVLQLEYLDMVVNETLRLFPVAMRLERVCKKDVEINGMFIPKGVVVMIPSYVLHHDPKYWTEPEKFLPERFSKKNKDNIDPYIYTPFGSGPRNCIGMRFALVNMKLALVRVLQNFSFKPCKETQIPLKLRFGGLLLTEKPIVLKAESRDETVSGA
Chain of Hypoxia-inducible factor 1-alpha (Homo sapiens) (Q16665 whole entry, looked up): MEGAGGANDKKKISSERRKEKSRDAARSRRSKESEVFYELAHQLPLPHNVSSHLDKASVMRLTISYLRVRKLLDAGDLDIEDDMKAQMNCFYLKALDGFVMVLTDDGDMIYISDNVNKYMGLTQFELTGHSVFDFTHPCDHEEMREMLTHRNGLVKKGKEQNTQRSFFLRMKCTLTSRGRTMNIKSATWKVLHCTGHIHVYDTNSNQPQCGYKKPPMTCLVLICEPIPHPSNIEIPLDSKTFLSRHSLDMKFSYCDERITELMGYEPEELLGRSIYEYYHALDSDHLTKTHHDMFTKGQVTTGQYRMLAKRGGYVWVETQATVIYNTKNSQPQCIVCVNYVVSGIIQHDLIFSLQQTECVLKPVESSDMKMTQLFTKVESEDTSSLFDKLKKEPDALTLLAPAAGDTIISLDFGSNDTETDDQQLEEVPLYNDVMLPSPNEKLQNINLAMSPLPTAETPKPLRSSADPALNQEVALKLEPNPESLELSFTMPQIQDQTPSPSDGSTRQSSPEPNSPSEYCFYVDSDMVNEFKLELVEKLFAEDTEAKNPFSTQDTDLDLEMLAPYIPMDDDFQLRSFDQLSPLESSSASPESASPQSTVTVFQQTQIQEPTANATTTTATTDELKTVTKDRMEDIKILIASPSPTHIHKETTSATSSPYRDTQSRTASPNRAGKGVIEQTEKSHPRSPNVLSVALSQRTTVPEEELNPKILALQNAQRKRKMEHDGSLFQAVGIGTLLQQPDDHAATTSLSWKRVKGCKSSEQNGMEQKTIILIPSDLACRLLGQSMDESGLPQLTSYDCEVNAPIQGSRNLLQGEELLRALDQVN

Cc1ccc2ncccc2c1
inactive: [1] | [2] | [3] | CYP3A5 (gene 1577) | [4] | [5] | [6] | [7] | [8] | [9] | [10] | [11] | [12] | [13] | HGF (gene 3082) | [14] | [15]

CC(=O)OCCOCCOCCOC(C)=O
inactive: [1] | [2] | [3] | CYP3A5 (gene 1577) | [4] | [5] | [6] | [7] | [8] | [10] | [11] | [16] | [12] | [13] | [14] | [17] | [15]

Cc1c(C(=O)O)c(O)cc2c1C(=O)c1c(O)c([C@@H]3O[C@H](CO)[C@@H](O)[C@H](O)[C@H]3O)c(O)c(O)c1C2=O
inactive: [1] | [2] | [3] | CYP3A5 (gene 1577) | [4] | [5] | [6] | [7] | [8] | [10] | [11] | [12] | [13] | [14] | [15]

C=CCOC(=O)c1ccccc1C(=O)OCC=C
inactive: [1] | [2] | [3] | CYP3A5 (gene 1577) | [4] | [5] | [6] | [7] | [8] | [9] | [10] | [11] | [12] | [13] | HGF (gene 3082) | [14] | [17] | [15]

CCCCN(CCCC)CCCC
inactive: [18] | [2] | [3] | CYP3A5 (gene 1577) | [4] | [5] | [6] | [7] | [8] | [9] | [10] | [11] | [12] | [13] | [14] | [17] | [15]

NCC1(Cc2noc(=O)[nH]2)CCCCC1
inactive: [18] | [2] | [3] | CYP3A5 (gene 1577) | [4] | [5] | [6] | [7] | [8] | [9] | [10] | [11] | [12] | [13] | [14] | [15]

Clc1cc(Cl)c(Cl)cc1Cl
inactive: [1] | [2] | [3] | CYP3A5 (gene 1577) | [4] | [5] | [6] | [7] | [8] | [9] | [10] | [11] | [12] | [13] | HGF (gene 3082) | [14] | [15]
